Assay [1] in a line: qHTS assay to test for compound auto fluorescence at 535 nm (green) in HEK293 cells (AID 720680). A general note: qHTS replaces the single test concentration by a dilution series.
A short description of assay [2]: qHTS assay to test for compound auto fluorescence at 460 nm (blue) in HEK293 cell free culture (AID 720681). The essentials:
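Compounds were added to cell-free DMEM with 10% FBS and fluorescence read directly. The blue channel used 405 nm excitation and 460 nm emission, with triamterene as the reference fluorophore.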

Assay [3] can be described thus: qHTS assay to test for compound auto fluorescence at 535 nm (green) in HEK293 cell free culture (AID 720682). In a few lines: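 Cell-free medium (DMEM, 10% FBS) receives compound or DMSO by pintool. Plate read directly at Ex 485/Em 535 nm. Signal converted to fluorescein equivalency.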
Assay [4] in a line: qHTS assay to test for compound auto fluorescence at 590 nm (red) in HEK293 cell free culture (AID 720683). The essentials: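 Cell-free wells of DMEM with 10% FBS received compound, and intrinsic fluorescence was read at excitation/emission 540/590 nm. Values expressed as equivalence to Rose Bengal sodium.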
Assay [5] can be described thus: qHTS assay to test for compound auto fluorescence at 590 nm (red) in HepG2 cell free culture (AID 720684). The essentials: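 Auto fluorescence equivalency versus Rose Bengal sodium, red channel Ex/Em 540/590 nm; compounds in cell-free MEM/10% FBS; DMSO vehicle control.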
Assay [6] in a line: qHTS assay to test for compound auto fluorescence at 460 nm (blue) in HepG2 cell free culture (AID 720685). The essentials: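 Cell-free plates of MEM plus 10% FBS received 23 nL compound or DMSO vehicle; blue-channel (405/460 nm) intensity scored against triamterene as reference fluorophore.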
The nature of assay [7]: qHTS assay to test for compound auto fluorescence at 535 nm (green) in HepG2 cell free culture (AID 720686).
A short description of assay [8]: qHTS assay to test for compound auto fluorescence at 460 nm (blue) in HepG2 cells (AID 720687). In a few lines:
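HepG2 cells in MEM with 10% FBS, attached overnight at 37 C, were exposed to compound or DMSO for 1 hr at 37 C, 5% CO2. Blue fluorescence was read at 405/460 nm, with triamterene as reference fluorophore.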

The target of assay [9] is Glucocorticoid receptor (Homo sapiens) (UniProt P04150). The assay can be described thus: qHTS assay to identify small molecule agonists of the glucocorticoid receptor (GR) signaling pathway (AID 720691; active = well fitted activation curve with a large enough effect in the signal ratio in the repeat runs, not every such curve was filed as active; the % refers to the signal ratio; note: potency is the fitted concentration of half-maximal effect). The essentials: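 Compounds in DMSO, alongside positive controls, were added to GR-bla HeLa reporter cells and incubated 18 h at 37 C; GRE-driven beta-lactamase was detected by fluorescence after 2 h with FRET substrate at room temperature.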

Assay [10] is described as follows: qHTS assay to identify small molecule antagonists of the glucocorticoid receptor (GR) signaling pathway - cell viability counter screen (AID 720693). Note: nearly all actives have a fitted effect of over 55% in size.
Assay [11] in a line: qHTS assay for identifying genotoxic compounds that show differential cytotoxicity against isogenic chicken DT40 cell lines with known DNA damage response pathways - wild type cell line (AID 743012). Note: nearly all actives have a fitted effect of over 60% in size. Note: potency is the fitted concentration of half-maximal effect. The essentials: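 Viability of DNA repair-proficient chicken DT40 cells was assessed by CellTiter-Glo luminescence following 40 h compound exposure at 37 C/5% CO2.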
A short description of assay [12]: qHTS assay for identifying genotoxic compounds that show differential cytotoxicity against isogenic chicken DT40 cell lines with known DNA damage response pathways - Rev3 mutant cell line (AID 743014). Note: nearly all actives have a fitted effect of over 55% in size. Note: potency is the fitted concentration of half-maximal effect.
Assay [13] is described as follows: qHTS assay for identifying genotoxic compounds that show differential cytotoxicity against isogenic chicken DT40 cell lines with known DNA damage response pathways - Rad54/Ku70 mutant cell line (AID 743015). Note: nearly all actives have a fitted effect of over 60% in size. Note: potency is the fitted concentration of half-maximal effect.
The nature of assay [14]: qHTS assay to identify small molecule antagonists of the androgen receptor (AR) signaling pathway - cell viability counter screen (AID 743033; note: nearly all actives have a fitted effect of over 45% in size; note: potency is the fitted concentration of half-maximal effect).
A short description of assay [15]: qHTS assay to identify small molecule antagonists of the androgen receptor (AR) signaling pathway using the MDA cell line - cell viability counter screen (AID 743041; note: nearly all actives have a fitted effect of over 45% in size; note: potency is the fitted concentration of half-maximal effect). In a few lines: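 Compound exposure lasted 16 h at 37C in MDA-kb2 AR-luc cells stimulated with R1881. Protease-based CellTiter-Fluor reagent was applied for the final 30 min and fluorescence measured.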

In assay [16] the target is Glucocorticoid receptor (Homo sapiens) (UniProt P04150). The assay can be described thus: qHTS assay to identify small molecule antagonists of the glucocorticoid receptor (GR) signaling pathway (AID 720692; active = well fitted inhibition curve with a large enough effect in the signal ratio in the repeat runs, not every such curve was filed as active; the % refers to the signal ratio; note: potency is the fitted concentration of half-maximal effect). In a few lines:
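In a 1536-well cell format, compounds were added 4 h after seeding GR-bla HeLa cells, together with dexamethasone at 5 nM final; reporter activity was measured by FRET-substrate fluorescence following 18 h at 37 C.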

Assay [17] concerns the target Androgen receptor (Homo sapiens) (UniProt P10275). As to the kind of experiment: qHTS assay to identify small molecule antagonists of the androgen receptor (AR) signaling pathway (AID 743035; active = well fitted inhibition curve with a large enough effect in the signal ratio in the repeat runs, not every such curve was filed as active; the % refers to the signal ratio; note: potency is the fitted concentration of half-maximal effect). The essentials: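 Reporter HEK293 cells were exposed to compounds and R1881 overnight (16 h, 37C); beta-lactamase activity was then quantified by FRET fluorescence.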
Assay [18] has the same target. As to the kind of experiment: qHTS assay to identify small molecule agonists of the androgen receptor (AR) signaling pathway (AID 743036; active = well fitted activation curve with a large enough effect in the signal ratio in the repeat runs, with a control signal flat, not every such curve was filed as active; the % refers to the signal ratio). The essentials:
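AR-bla HEK293 cells, 2,000/well; 4 h preincubation 37C/5% CO2; compound (DMSO) 16 h at 37C; LiveBLAzer B/G FRET substrate 2 h RT; fluorescence intensity read-out.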

Assay [19] has the same target. The assay can be described thus: qHTS assay to identify small molecule agonists of the androgen receptor (AR) signaling pathway using the MDA cell line (AID 743040; note: nearly all actives have a fitted effect of over 20% in size). The essentials:
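Testing was done with the MDA-kb2 AR-luc line, a human breast carcinoma stably transfected with MMTV-luciferase containing AR and GR response elements. Cells were exposed 16 h at 37C before ONE-Glo luminescence detection.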

Assay [20] has the same target. As to the kind of experiment: qHTS assay to identify small molecule antagonists of the androgen receptor (AR) signaling pathway using the MDA cell line (AID 743042; note: nearly all actives have a fitted effect of over 55% in size). In a few lines:
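MDA-kb2 breast carcinoma cells carrying MMTV-luciferase (AR/GR responsive) were co-treated with compounds and the agonist R1881 for 16 h at 37C. Inhibition read as ONE-Glo luminescence; CellTiter-Fluor fluorescence measured in parallel for cytotoxicity.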

Several values for one entry are separate records, joined by “and”; a condition that tells them apart may be missing. Equal entries are not always repeated. Results filed as inconclusive are left out. A structure can be active in one record and inactive in another. Activity calls are given as the source filed them. Unless noted, calls come from the whole dose curve; as a rule, active = well fitted curve in the direction sought with a large enough effect in the repeat runs; inconclusive = weak or mixed curves; inactive = no such curve, though single readings can be large; an effect the other way counts as inactive or inconclusive.

Sequence of Glucocorticoid receptor (Homo sapiens) (P04150 whole entry, looked up): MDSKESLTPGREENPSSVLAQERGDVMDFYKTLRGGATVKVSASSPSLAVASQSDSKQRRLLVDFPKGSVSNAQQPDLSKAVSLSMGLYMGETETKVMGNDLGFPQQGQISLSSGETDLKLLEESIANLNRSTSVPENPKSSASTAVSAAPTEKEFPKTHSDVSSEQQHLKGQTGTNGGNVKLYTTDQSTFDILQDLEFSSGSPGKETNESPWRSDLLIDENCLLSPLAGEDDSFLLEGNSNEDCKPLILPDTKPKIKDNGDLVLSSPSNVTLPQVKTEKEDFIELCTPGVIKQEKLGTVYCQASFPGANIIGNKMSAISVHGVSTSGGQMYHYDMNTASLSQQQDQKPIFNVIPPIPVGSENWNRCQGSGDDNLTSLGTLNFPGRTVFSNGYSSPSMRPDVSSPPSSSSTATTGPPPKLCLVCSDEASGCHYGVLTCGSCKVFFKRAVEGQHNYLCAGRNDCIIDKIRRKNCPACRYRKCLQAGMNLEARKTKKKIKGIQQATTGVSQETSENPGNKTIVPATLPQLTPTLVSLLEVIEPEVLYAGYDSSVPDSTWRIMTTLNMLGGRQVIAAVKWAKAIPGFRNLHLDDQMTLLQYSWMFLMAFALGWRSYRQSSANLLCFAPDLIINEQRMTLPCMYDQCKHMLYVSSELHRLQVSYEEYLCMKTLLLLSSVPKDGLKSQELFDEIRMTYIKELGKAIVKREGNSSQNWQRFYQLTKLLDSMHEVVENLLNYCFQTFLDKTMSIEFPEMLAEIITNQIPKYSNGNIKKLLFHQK
Sequence of Androgen receptor (Homo sapiens) (P10275 whole entry, looked up): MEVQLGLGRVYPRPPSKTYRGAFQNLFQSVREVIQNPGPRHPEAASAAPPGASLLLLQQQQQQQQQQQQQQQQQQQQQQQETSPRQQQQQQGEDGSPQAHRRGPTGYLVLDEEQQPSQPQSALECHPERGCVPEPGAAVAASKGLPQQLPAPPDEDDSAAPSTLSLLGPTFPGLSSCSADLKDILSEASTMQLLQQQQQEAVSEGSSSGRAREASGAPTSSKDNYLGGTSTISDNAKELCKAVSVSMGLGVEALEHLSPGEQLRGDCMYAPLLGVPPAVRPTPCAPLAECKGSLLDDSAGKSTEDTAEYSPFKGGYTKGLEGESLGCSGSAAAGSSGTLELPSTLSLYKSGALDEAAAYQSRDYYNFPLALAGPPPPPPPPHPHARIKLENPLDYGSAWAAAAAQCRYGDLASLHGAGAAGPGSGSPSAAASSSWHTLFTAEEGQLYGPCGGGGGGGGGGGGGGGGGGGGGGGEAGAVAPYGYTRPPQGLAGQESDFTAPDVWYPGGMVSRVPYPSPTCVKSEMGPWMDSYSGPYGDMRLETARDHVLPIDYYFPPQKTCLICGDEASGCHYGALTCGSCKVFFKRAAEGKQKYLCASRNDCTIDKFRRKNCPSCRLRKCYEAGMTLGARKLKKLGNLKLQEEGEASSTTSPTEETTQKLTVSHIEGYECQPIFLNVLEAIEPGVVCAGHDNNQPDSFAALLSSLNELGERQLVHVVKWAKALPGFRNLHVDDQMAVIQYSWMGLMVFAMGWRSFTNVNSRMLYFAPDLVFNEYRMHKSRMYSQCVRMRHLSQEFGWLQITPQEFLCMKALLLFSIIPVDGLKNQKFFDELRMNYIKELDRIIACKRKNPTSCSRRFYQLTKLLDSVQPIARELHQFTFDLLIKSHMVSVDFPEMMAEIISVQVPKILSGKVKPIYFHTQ

For the molecule `CN(C)C(=S)SC(=S)N(C)C`, the Potency result in assay [1], in assay [2], in assay [3], in assay [4], in assay [5] and in assay [6] was “inactive” each time. The Potency result in assay [7], in [8] and in assay [10] was “inactive” each time. Besides, the Potency is 448 nM (active) in [9]; 944 nM (active) and 1.11 µM (active) and 172 nM (active) in [11]; 1.19 µM (active) and 886 nM (active) and 96.9 nM (active) in assay [12]; 750 nM (active) and 789 nM (active) and 96.9 nM (active) in [13]; 7.56 µM (active) and 1.42 µM (active) and 2.75 µM (active) in [14]; 6.99 µM (active) and 6.27 µM (active) and 1.22 µM (active) in assay [15].

As to `CC(=O)Nc1c(I)c(NC(C)=O)c(I)c(C(=O)O)c1I`, the Potency entry in assay [1], in [2], in assay [3], in assay [4], in assay [5] and in [6] was “inactive” each time. Further, the Potency result in [7], in [8], in assay [9], in assay [16], in [10] and in assay [11] was “inactive” each time. Also, the Potency result in assay [12], in assay [13], in assay [14] and in [15] was “inactive” throughout.

On to `C[C@](N)(Cc1ccc(O)c(O)c1)C(=O)O`, for which the Potency result in assay [1], in assay [2], in assay [3], in assay [4], in assay [5] and in assay [6] was “inactive” each time. In addition, the Potency entry in assay [7], in assay [8], in assay [10], in assay [11], in [14] and in assay [15] was “inactive” in each case. For the same molecule, the Potency entry was “inactive and 61.6 µM (active) and 60.9 µM (active)” in assay [12]; “inactive and 60.9 µM (active)” in [13].

In the case of `CN(C)C(=O)Nc1ccc(Cl)c(Cl)c1`, the Potency result in [1], in [2], in assay [3], in [4], in assay [5] and in assay [7] was “inactive” in each case. Further, the Potency result in [8], in assay [9], in assay [16], in assay [10], in assay [11] and in [13] was “inactive” each time. The Potency entry in [14], in assay [17], in assay [15] and in [20] was “inactive” throughout. In addition, in [12], the Potency entry is “inactive and 54.5 µM (active)”. Besides, the molecule was classed as inactive in [18] and in [19].

In the case of `CN[C@H]1CC[C@@H](c2ccc(Cl)c(Cl)c2)c2ccccc21`, the Potency entry in assay [1], in assay [2], in assay [3], in assay [4], in assay [5] and in assay [6] was “inactive” in each case. Further, the Potency result in assay [7], in assay [8], in assay [9] and in assay [10] was “inactive” throughout. Also, the Potency in assay [11] was 5.96 µM (active); in assay [12], 8.41 µM (active); in [13], 7.5 µM (active); in assay [14], 23.9 µM (active).

With `O=C1O[C@H]([C@@H](O)CO)C(O)=C1O`, the Potency entry in assay [1], in [2], in assay [3], in [4], in [5] and in [6] was “inactive” throughout. The Potency result in [7], in [8], in [9], in assay [16], in assay [10] and in assay [14] was “inactive” each time. Further, the Potency result in assay [15] was “inactive”. The Potency entry was “inactive and 54.5 µM (active)” in assay [11]; “inactive and 21.7 µM (active)” in assay [12]; “inactive and 48.6 µM (active)” in assay [13].

Regarding `O=C1c2c(O)cccc2Cc2cccc(O)c21`, the Potency entry in assay [1], in assay [2], in [3], in [4], in assay [5] and in [6] was “inactive” in each case. Also, the Potency entry in assay [7], in assay [8], in [9], in [16], in assay [10] and in assay [11] was “inactive” in each case. The Potency entry in assay [12], in assay [13], in assay [14] and in [15] was “inactive” in each case.

For the molecule `CCCC[P+](CCCC)(CCCC)CCCC`, the Potency entry in assay [1], in [2], in [3], in [4], in [5] and in assay [6] was “inactive” throughout. Also, the Potency entry in assay [7], in assay [8], in [9], in [16], in assay [10] and in assay [14] was “inactive” in each case. Moreover, in assay [15], the Potency result is “inactive”. The Potency in assay [11] is 1.08 µM (active) and 7.84 µM (active) and 4.33 µM (active); in assay [12], 684 nM (active) and 3.93 µM (active); in [13], 609 nM (active) and 3.5 µM (active).

In the case of `CN1CCC[C@H]1c1cccnc1`, the Potency result in assay [1], in assay [2], in [3], in assay [4], in assay [5] and in assay [6] was “inactive” in each case. For the same molecule, the Potency entry in assay [7], in assay [8], in assay [10], in assay [11], in assay [12] and in [13] was “inactive” each time. Moreover, the Potency result in assay [14] and in assay [15] was “inactive” in each case.

Consider `Cn1c(=O)c2c(ncn2C)n(C)c1=O`, for which the Potency entry in assay [1], in assay [2], in [3], in assay [4], in assay [5] and in assay [6] was “inactive” in each case. Moreover, the Potency result in assay [7], in assay [8], in assay [9], in assay [16], in [10] and in [11] was “inactive” throughout. In addition, in [14], the Potency entry was “inactive”. The Potency entry in [12] is “inactive and 49.2 µM (active)”; in [13] it was “inactive and 49.2 µM (active)”.

As to `CCCCCCCC(=O)OCC(COC(=O)CCCCCCC)OC(=O)CCCCCCC`, the Potency result in assay [1], in assay [2], in assay [3], in [4], in assay [5] and in assay [6] was “inactive” in each case. In addition, the Potency entry in [7], in [8], in assay [9], in assay [16], in assay [10] and in assay [11] was “inactive” each time. Besides, the Potency result in assay [12], in assay [13], in assay [14] and in assay [15] was “inactive” throughout.

As for `CCCCCCc1ccc(O)cc1O`, the Potency result in [1], in assay [2], in assay [3], in [4], in assay [5] and in [7] was “inactive” throughout. For the same molecule, the Potency entry in assay [8], in [9], in [10], in [14], in [15] and in assay [20] was “inactive” throughout. The Potency result in assay [16] is “inactive and 49 µM (active)”; in assay [11], 48.6 µM (active); in assay [12] it was 54.6 µM (active) and 38.6 µM (active); in assay [13], 21.7 µM (active); in assay [17], “inactive and 43.8 µM (active) and 43.6 µM (active)”. Moreover, the molecule was called inactive in [18] and in assay [19].

As for `Nc1c2c(nc3ccccc13)CCCC2`, the Potency entry in assay [1], in assay [2], in assay [3], in [4], in assay [5] and in assay [6] was “inactive” in each case. Besides, the Potency result in assay [7], in assay [8], in assay [10], in [14] and in [15] was “inactive” each time. Further, the Potency entry in [11] is “inactive and 27.3 µM (active)”; in [12], “inactive and 27.3 µM (active)”; in assay [13] it was “inactive and 19.3 µM (active)”.

For the origin of these results see PubChem BioAssay (Tox21).
